From PubChem BioAssay (NCI)
Compounds without any hit were thinned out: in the full panel of roughly 83,000, 20% have a hit.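 96-well plates, one dose, 48 hours. Percent growth reported; active if below 10.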 Activity calls are given as the source filed them.

The compounds below were run on RXF 393 renal (assay: NCI-60 one-dose screen, 48 h (100 = growth as untreated, 0 = no growth, -100 = all killed)). Conditions: 10 µM unless noted.

SMILES | growth
O=c1nc(-c2ccccc2)c2cc(-c3ccc(N4CCCC4)nc3)ccc2[nH]1 | 81.2% (inactive)
O=[N+]([O-])c1cccc(CN(Cc2cccc([N+](=O)[O-])c2O)c2ccccc2)c1O | 88.6% (inactive)
Oc1ccccc1-c1nc2c3ccccc3c3ccccc3c2o1 | 109% (inactive)
CN(C)CCCn1c2c(c3cc(-c4ccco4)ccc3c1=O)C(=O)c1ccccc1-2 | 75.5% (inactive)
COc1ccc(C2CC(c3ccc(OC)cc3O)=NN2c2ccc(S(N)(=O)=O)cc2)cc1 (stereo not drawn) | 67.5% (inactive)
Cc1c(Cl)cccc1NC(=O)c1sc2nc3c(cc2c1N)CCCCCC3 | 12.2% (inactive)
[2H]c1cc2c(c([2H])c1F)/C(=C/c1[nH]c(C)c(C(=O)NCCN(CC)CC)c1C)C(=O)N2 | 25% (inactive)
CC(=O)Oc1c2c(nc3c1c1ccccc1n3Cc1ccccc1)-c1ccccc1C2 | 116% (inactive)
C=C(C)[C@@H]1CC[C@]2(C(=O)n3ccnc3)CC[C@]3(C)[C@H](CC[C@@H]4[C@@]5(C)CCCNC(C)(C)[C@@H]5CC[C@]43C)[C@@H]12 | 10.8% (inactive)
CC(C)C[C@H](C(=O)O)N(C)C(=O)[C@@H]1CCCN1C(=O)[C@H](C)OC(=O)[C@H](CCC(N)=O)NC(=O)[C@@H]1CCC(=O)N1 | 135% (inactive)
COC(=O)CCc1cc(O)c2c(c1)[C@@H](C(=O)OC)[C@H](c1ccc(O)c(O)c1)O2 | 88.5% (inactive)
CCCCN(CCCC)CC(CN(CC)CC)OC(=O)Nc1ccccc1 (stereo not drawn) | 95.1% (inactive)
COC(=O)CCc1n(Cc2ccc3ccccc3c2)c2ccccc2[n+]1Cc1ccc2ccccc2c1 | 23.7% (inactive)
COc1ccc(Nc2nc(SCC(C)C)nc(-c3ccc(F)cc3)c2C#N)cc1 | 74% (inactive)
CCCS(=O)(=O)Nc1ccc(F)c(C(=O)c2c[nH]c3ncc(-c4ccc(OCCCC5CCCCN5)nc4)cc23)c1F (stereo not drawn) | 63.9% (inactive)
CC(=O)c1ccc(NC(=O)CSc2nnc(-c3cc(-c4ccc(C)cc4)nc4ccccc34)o2)cc1 | 59% (inactive)
Oc1ccc(CNNc2ccnc3c(O)cccc23)c2cccnc12 | 59.6% (inactive)
COc1ccc(-c2cs/c(=N\N=C\c3ccc(O)cc3O)n2/N=C/c2ccc(O)cc2O)cc1 | -35.6% (active)
c1ccc(-c2n(Cc3ccc4ccccc4n3)cc[n+]2Cc2ccc3ccccc3n2)cc1 | 52.2% (inactive)

SMILES | growth
O=C1C(Cl)=C(NCCCN(CCCNC2=C(Cl)C(=O)c3ccccc3C2=O)C2=C(Cl)C(=O)c3ccccc3C2=O)C(=O)c2ccccc21 | 85.3% (inactive)
CCc1ccc(OCc2ccccc2C(=O)Nc2ccc3nc(C)cc(N)c3c2)cc1 | -84.5% (active)
CC1CCN(CCCCCOc2ccc3oc4cc(Cl)ccc4c(=O)c3c2)CC1 | 52.8% (inactive)
Nc1ccccc1NS(=O)(=O)c1ccc(Cl)cc1 | 115% (inactive)
COc1cc(C2=NNC(c3ccc(N(C)C)cc3)C2)cc(OC)c1OC (stereo not drawn) | -31.7% (active)
COc1cc(NC(=O)Nc2cnc(Nc3ccc(N4CCOCC4)cc3)nc2Oc2ccc(C(F)(F)F)cc2)cc(OC)c1 | 110% (inactive)
C=C(C)[C@@H]1CC[C@]2(C(=O)O)CC[C@]3(C)[C@H](CC[C@@H]4[C@@]5(C)C[C@@H](CC#Cc6ccc(Cl)cc6)C(=O)C(C)(C)[C@@H]5CC[C@]43C)[C@@H]12 | 62.4% (inactive)
Cc1cc(Nc2nc(SCc3ccc(C(=O)Nc4ccc(F)cc4N)cc3)nn3cccc23)n[nH]1 | 23.5% (inactive)
O=C(/C(=C/c1ccc([N+](=O)[O-])cc1)SCc1ccc(F)cc1)c1ccc(Cl)cc1 | 93.4% (inactive)
C#C[C@@]1(O)[C@@H](CO)O[C@@H](n2cc(Br)c3c(N)ncnc32)[C@@H]1O | -30.9% (active)
CC(=O)[C@@H]1CC[C@]2(C(=O)O)CC[C@]3(C)[C@H](CC[C@@H]4[C@@]5(C)Cc6c([nH]c7ccccc67)C(C)(C)[C@@H]5CC[C@]43C)[C@@H]12 | 73.2% (inactive)
CC[C@]12C=CCN3CC[C@@]4(c5cc(NC(=O)CCC(=O)O[C@H]6CC[C@H]7[C@@H]8CC[C@H]9CC(=O)CC[C@]9(C)[C@H]8CC[C@]67C)c(OC)cc5N(C)[C@H]4[C@@](O)(C(=O)OC)[C@@H]1OC(C)=O)[C@@H]32 | 66.2% (inactive)
CCCCCOC(=O)c1ccccc1O | 123% (inactive)
O=C1CCC23OC(c4ccccc4N12)C(O)C(O)C3O (stereo not drawn) | 113% (inactive)
N#Cc1c(NC(=O)c2cccs2)[n+]([O-])c2cc(C(F)(F)F)ccc2[n+]1[O-] | 109% (inactive)
Cc1[nH]c2ncnc(Oc3ccc(NC(=O)Nc4ccc(Cl)c(C(F)(F)F)c4)cc3)c2c1C | 74.3% (inactive)
c1cc(CNC23CC4CC(CC(C4)C2)C3)cc(C[N+](Cc2cccc(CNC34CC5CC(CC(C5)C3)C4)c2)(Cc2cccc(CNC34CC5CC(CC(C5)C3)C4)c2)Cc2cccc(CNC34CC5CC(CC(C5)C3)C4)c2)c1 (stereo not drawn) | 4.56% [42 µM] (active)
C[C@H]1[C@H](C)CC[C@]2(C(=O)OCCCC[P+](c3ccccc3)(c3ccccc3)c3ccccc3)CC[C@]3(C)C(=CC[C@@H]4[C@@]5(C)CC[C@H](OC(=O)C(Cl)Cl)C(C)(C)[C@@H]5CC[C@]43C)[C@H]12 | -91.4% (active)
O=C(Nc1nc(-c2ccccc2)cs1)c1cc(-c2ccc(Br)cc2)nc2ccccc12 | 65.7% (inactive)
